# Assay results as given in PMC7862700, “An all-to-all approach to the identification of sequence-specific readers for epigenetic DNA modifications on cytosine”.
# Assays:
# Experiment in all cases: DAPPL (digital affinity profiling via proximity ligation, sequencing); 10 mM Tris-HCl pH 7.5, 50 mM NaCl, 1 mM DTT, 4% glycerol, room temperature, 30 min; GST-TFs on glutathione beads, 16-mer random dsDNA library, 0.1% formaldehyde crosslink after washing; high values mean tight binding
# FEV = target: T1, FEV (Homo sapiens, UniProt Q99581 1-238); settings: protein: recombinant; tags: N-terminal GST; dsDNA, one strand shown
# T1 sequence: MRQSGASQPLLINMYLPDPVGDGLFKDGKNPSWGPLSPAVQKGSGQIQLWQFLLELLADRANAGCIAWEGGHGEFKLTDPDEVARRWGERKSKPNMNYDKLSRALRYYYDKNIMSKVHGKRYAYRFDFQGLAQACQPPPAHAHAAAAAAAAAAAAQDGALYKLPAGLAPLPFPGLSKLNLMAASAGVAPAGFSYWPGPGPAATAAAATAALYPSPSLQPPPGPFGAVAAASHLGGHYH
# Procedure, shortened: (§1)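 After expression in yeast as GST fusions, human transcription factors were bound to glutathione beads, DNA-barcoded and mixed with a tag-only sample. The pools were incubated with 200 nmole of a 16-mer random double-stranded DNA library in Tris/NaCl/DTT/glycerol buffer (30 min, room temperature), washed and crosslinked with 0.1% formaldehyde. Proximity ligation with BsaI/T4 ligase ran for 1 h at 37 °C, before PCR amplification and sequencing on an Illumina NextSeq500. Binding signal is a hexamer's read frequency for a factor divided by its frequency for the tag-only sample.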
# ETV5 = ETV5 (Homo sapiens, UniProt P41161 1-510); settings: protein: recombinant; tags: N-terminal GST; dsDNA, one strand shown
# ETV5, sequence (P41161 whole entry): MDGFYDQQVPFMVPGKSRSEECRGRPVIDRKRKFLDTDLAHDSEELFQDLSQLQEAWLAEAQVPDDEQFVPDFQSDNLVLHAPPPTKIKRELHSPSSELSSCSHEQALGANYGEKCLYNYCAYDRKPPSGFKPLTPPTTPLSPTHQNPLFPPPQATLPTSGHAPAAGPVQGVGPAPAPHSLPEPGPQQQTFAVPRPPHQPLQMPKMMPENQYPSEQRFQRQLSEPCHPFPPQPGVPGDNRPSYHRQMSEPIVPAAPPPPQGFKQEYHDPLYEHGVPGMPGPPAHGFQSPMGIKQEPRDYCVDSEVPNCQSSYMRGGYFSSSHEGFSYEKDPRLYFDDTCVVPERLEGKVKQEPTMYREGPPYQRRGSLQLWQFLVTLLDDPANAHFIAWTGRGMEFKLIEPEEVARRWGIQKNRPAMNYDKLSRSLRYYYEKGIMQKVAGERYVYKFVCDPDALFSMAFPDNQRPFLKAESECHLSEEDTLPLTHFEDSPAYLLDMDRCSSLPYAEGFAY
# Procedure, shortened: as §1
# HSF1 = HSF1 (Homo sapiens, UniProt Q00613 1-529); settings: protein: recombinant; tags: N-terminal GST; chain copies: 3; dsDNA, one strand shown
# HSF1, sequence (Q00613 whole entry): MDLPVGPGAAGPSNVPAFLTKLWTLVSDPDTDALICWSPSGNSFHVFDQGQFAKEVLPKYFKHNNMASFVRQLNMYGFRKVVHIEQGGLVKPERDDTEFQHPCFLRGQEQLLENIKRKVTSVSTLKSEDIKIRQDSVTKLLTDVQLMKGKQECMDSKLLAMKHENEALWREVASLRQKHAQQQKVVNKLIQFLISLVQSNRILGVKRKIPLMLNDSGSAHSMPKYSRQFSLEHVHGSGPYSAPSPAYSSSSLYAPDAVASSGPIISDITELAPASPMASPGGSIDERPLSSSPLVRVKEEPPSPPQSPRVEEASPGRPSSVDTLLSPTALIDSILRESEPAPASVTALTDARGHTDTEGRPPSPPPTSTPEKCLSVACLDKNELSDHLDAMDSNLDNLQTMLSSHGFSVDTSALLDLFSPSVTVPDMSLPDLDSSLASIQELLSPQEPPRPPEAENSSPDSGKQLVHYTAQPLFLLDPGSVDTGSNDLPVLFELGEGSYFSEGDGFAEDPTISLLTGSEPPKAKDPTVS
# Procedure, shortened: as §1
# SPIC = target: T2, SPIC (Homo sapiens, UniProt Q8N5J4 1-248); settings: protein: recombinant; tags: N-terminal GST; dsDNA, one strand shown
# T2 sequence: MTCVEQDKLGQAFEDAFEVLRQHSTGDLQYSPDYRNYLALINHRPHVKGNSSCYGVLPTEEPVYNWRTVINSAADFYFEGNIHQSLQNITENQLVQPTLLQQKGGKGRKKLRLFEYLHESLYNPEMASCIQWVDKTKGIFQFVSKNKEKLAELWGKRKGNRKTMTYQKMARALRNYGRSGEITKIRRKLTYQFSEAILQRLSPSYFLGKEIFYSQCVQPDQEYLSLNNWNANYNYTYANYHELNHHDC
# Procedure, shortened: as §1
# ELF4 = ELF4 (Homo sapiens, UniProt Q99607 1-663); settings: protein: recombinant; tags: N-terminal GST; dsDNA, one strand shown
# ELF4, sequence (Q99607 whole entry): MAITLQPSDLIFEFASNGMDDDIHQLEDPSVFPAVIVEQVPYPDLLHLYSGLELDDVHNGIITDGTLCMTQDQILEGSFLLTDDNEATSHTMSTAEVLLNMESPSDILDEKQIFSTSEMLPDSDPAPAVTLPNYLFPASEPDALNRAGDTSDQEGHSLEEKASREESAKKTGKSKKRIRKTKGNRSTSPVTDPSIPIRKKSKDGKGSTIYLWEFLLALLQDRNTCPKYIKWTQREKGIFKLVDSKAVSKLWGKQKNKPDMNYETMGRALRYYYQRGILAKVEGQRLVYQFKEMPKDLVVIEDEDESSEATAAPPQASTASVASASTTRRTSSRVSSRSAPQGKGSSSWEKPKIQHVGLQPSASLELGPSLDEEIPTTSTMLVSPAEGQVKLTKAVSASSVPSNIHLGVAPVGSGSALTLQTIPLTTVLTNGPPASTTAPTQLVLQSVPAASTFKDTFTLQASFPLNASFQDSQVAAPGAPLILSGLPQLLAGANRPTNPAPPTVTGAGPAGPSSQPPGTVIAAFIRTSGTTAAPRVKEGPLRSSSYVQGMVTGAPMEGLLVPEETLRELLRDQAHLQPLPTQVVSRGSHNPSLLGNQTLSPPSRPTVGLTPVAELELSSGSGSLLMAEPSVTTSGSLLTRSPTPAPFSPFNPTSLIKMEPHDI
# Procedure, shortened: as §1
# ELK4 = target: T3, ELK4 (Homo sapiens, UniProt P28324-2 1-405); settings: protein: recombinant; tags: N-terminal GST; dsDNA, one strand shown
# T3 sequence: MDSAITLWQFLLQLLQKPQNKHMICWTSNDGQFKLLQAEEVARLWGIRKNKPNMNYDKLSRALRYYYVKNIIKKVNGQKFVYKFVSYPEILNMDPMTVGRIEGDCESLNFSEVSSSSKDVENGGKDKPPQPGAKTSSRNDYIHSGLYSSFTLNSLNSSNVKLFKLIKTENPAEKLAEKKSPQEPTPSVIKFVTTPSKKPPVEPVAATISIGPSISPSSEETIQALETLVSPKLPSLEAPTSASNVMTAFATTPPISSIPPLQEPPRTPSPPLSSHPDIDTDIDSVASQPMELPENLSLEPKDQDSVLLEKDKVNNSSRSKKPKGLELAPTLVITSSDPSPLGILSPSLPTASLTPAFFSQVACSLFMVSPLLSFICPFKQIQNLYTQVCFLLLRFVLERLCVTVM
# Procedure, shortened: as §1
# ETV2 = target: T4, ETV2 (Homo sapiens, UniProt O00321 1-342); settings: protein: recombinant; tags: N-terminal GST; dsDNA, one strand shown
# T4 sequence: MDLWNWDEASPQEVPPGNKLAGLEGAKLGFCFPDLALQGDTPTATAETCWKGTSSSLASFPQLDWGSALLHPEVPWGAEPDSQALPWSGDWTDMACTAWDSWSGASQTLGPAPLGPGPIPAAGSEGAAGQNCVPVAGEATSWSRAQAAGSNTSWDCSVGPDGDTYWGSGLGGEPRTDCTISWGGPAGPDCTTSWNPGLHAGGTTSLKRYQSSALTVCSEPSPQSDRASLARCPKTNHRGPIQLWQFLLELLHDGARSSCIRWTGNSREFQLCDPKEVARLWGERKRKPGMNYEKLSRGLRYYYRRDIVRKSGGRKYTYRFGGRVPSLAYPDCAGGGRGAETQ
# Procedure, shortened: as §1
# ELF3 = target: T5, ELF3 (Homo sapiens, UniProt P78545 1-371); settings: protein: recombinant; tags: N-terminal GST; dsDNA, one strand shown
# T5 sequence: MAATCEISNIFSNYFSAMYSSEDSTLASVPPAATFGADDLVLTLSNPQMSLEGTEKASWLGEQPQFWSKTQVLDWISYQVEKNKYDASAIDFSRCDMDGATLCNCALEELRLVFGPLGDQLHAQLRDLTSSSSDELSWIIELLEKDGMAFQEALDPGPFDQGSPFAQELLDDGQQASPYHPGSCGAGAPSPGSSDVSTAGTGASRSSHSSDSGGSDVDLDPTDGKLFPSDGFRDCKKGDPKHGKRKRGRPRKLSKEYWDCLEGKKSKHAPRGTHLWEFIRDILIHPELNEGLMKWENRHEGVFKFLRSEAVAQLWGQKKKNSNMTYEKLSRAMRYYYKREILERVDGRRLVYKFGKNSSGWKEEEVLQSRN
# Procedure, shortened: as §1
# CRX = CRX (Homo sapiens, UniProt O43186 1-299); settings: protein: recombinant; tags: N-terminal GST; dsDNA, one strand shown
# CRX, sequence (O43186 whole entry): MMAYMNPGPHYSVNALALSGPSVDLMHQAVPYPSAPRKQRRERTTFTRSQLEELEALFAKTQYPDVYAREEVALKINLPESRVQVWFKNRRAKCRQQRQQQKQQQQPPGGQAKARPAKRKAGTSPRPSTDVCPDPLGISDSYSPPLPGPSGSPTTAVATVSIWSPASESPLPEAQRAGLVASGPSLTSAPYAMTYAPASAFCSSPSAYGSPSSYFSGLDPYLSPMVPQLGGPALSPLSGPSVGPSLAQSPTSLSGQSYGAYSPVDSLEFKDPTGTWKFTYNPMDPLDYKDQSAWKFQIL
# Procedure, shortened: as §1
# ETV1 = ETV1 (Homo sapiens, UniProt P50549 1-477); settings: protein: recombinant; tags: N-terminal GST; dsDNA, one strand shown
# ETV1, sequence (P50549 whole entry): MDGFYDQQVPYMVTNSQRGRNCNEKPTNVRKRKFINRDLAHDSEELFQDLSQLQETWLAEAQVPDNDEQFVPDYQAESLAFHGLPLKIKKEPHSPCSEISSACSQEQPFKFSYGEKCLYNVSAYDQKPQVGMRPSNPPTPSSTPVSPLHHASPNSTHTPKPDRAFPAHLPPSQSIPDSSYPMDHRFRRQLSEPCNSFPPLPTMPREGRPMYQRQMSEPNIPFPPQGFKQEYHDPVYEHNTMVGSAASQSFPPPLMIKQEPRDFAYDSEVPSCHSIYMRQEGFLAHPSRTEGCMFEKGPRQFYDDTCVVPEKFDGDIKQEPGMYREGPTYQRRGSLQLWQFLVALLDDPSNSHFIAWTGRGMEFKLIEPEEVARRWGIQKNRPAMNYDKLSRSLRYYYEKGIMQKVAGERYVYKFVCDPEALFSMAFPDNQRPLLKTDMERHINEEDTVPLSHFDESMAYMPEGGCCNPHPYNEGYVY
# Procedure, shortened: as §1
# ERF = target: T6, ERF (Homo sapiens, UniProt P50548 1-548); settings: protein: recombinant; tags: N-terminal GST; dsDNA, one strand shown
# T6 sequence: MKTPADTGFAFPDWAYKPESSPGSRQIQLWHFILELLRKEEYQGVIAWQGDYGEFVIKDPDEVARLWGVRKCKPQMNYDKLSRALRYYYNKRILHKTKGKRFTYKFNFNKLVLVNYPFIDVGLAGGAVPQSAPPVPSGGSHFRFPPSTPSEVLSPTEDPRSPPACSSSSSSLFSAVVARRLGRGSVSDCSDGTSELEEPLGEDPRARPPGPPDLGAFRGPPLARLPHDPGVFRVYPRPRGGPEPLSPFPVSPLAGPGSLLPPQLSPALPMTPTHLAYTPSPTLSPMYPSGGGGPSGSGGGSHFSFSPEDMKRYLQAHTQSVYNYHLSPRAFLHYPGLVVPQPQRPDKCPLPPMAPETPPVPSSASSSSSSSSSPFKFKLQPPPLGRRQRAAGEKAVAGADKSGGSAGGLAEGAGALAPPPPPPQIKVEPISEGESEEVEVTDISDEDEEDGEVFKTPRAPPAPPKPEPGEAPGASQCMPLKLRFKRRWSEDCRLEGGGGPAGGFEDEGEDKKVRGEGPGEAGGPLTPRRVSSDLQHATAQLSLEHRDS
# Procedure, shortened: as §1
# ETV3L = target: T7, ETV3L (Homo sapiens, UniProt Q6ZN32 1-361); settings: protein: recombinant; tags: N-terminal GST; dsDNA, one strand shown
# T7 sequence: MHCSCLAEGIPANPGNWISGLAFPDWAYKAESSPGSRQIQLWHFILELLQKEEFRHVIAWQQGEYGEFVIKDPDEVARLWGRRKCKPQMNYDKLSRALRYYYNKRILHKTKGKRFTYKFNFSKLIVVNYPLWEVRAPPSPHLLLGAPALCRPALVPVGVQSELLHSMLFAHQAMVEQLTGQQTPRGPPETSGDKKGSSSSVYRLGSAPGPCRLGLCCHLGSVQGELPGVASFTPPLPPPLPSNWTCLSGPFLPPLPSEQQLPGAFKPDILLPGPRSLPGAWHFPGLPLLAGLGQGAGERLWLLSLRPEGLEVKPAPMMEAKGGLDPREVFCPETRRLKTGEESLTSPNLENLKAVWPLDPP
# Procedure, shortened: as §1
# ETS2 = target: T8, ETS2 (Homo sapiens, UniProt P15036 1-469); settings: protein: recombinant; tags: N-terminal GST; dsDNA, one strand shown
# T8 sequence: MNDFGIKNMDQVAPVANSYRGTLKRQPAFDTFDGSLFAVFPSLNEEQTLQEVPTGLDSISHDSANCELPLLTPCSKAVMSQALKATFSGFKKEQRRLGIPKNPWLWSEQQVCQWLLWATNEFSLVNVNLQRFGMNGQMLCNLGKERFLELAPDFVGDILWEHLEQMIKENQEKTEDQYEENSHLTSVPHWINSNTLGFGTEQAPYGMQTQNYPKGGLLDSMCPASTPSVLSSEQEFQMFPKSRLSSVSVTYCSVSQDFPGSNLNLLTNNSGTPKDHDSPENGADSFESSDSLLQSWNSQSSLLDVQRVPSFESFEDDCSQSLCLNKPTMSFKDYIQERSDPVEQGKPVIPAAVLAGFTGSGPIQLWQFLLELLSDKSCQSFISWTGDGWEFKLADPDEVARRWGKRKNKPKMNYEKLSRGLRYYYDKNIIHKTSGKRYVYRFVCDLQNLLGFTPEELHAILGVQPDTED
# Procedure, shortened: as §1
# SPDEF = target: T9, SPDEF (Homo sapiens, UniProt O95238 1-335); settings: protein: recombinant; tags: N-terminal GST; dsDNA, one strand shown
# T9 sequence: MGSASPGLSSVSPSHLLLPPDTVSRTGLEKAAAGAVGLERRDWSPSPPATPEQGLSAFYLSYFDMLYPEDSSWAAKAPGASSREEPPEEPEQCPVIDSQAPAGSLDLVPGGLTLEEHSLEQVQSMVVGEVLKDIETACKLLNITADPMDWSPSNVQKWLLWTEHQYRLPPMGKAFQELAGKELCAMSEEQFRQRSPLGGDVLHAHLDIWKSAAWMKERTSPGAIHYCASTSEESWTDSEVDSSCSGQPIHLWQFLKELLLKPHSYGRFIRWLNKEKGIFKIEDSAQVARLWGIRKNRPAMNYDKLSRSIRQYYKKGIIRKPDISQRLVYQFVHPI
# Procedure, shortened: as §1
# ETV7 = target: T10, ETV7 (Homo sapiens, UniProt Q9Y603 1-341); settings: protein: recombinant; tags: N-terminal GST; dsDNA, one strand shown
# T10 sequence: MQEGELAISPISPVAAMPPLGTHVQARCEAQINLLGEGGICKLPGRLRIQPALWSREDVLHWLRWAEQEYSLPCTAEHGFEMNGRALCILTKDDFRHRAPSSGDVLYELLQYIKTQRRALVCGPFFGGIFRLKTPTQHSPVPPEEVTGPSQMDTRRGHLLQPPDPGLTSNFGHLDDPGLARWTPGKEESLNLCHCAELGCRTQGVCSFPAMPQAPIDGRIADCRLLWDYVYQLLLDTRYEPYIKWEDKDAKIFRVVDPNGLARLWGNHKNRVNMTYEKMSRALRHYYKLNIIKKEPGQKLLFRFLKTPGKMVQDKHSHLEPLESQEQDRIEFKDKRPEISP
# Procedure, shortened: as §1
# ELF5 = target: T11, ELF5 (Homo sapiens, UniProt Q9UKW6-2 1-255); settings: protein: recombinant; tags: N-terminal GST; dsDNA, one strand shown
# T11 sequence: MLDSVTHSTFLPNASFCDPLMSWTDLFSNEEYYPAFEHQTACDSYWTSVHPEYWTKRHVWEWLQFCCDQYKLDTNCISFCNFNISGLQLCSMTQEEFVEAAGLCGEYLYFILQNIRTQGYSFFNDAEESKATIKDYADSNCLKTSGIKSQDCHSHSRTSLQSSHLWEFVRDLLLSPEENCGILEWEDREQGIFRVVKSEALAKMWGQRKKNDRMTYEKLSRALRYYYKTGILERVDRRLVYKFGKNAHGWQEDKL
# Procedure, shortened: as §1
# ETV3 = target: T12, ETV3 (Homo sapiens, UniProt P41162-2 1-143); settings: protein: recombinant; tags: N-terminal GST; dsDNA, one strand shown
# T12 sequence: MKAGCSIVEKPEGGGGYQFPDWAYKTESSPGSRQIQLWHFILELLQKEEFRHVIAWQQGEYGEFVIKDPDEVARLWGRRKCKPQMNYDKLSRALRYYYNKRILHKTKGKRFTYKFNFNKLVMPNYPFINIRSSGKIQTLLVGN
# Procedure, shortened: as §1
# ETV6 = ETV6 (Homo sapiens, UniProt P41212 1-452); settings: protein: recombinant; tags: N-terminal GST; dsDNA, one strand shown
# ETV6, sequence (P41212 whole entry): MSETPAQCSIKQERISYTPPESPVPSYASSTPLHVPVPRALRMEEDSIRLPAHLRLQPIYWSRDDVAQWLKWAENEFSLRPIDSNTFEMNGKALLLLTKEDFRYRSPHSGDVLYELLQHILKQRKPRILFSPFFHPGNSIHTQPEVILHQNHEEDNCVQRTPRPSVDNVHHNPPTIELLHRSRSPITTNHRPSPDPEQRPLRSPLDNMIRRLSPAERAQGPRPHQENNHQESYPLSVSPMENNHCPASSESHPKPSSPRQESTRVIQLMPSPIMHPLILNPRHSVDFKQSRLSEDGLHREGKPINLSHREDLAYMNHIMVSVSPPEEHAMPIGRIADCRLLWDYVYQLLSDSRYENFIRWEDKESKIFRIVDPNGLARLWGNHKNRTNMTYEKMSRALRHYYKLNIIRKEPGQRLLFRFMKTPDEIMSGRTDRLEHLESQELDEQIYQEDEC
# Procedure, shortened: as §1
sequence,measurement,setting,value
GCCTAC,binding signal,FEV,"1.2 fold enrichment (6-mer frequency, TF over GST control)"
same,binding signal,ETV5,"1.16 fold enrichment (6-mer frequency, TF over GST control)"
same,binding signal,HSF1,"1.01 fold enrichment (6-mer frequency, TF over GST control)"
same,binding signal,SPIC,"1.37 fold enrichment (6-mer frequency, TF over GST control)"
same,binding signal,ELF4,"1.26 fold enrichment (6-mer frequency, TF over GST control)"
same,binding signal,ELK4,"1.38 fold enrichment (6-mer frequency, TF over GST control)"
same,binding signal,ETV2,"1.16 fold enrichment (6-mer frequency, TF over GST control)"
same,binding signal,ELF3,"1.1 fold enrichment (6-mer frequency, TF over GST control)"
same,binding signal,CRX,"1.12 fold enrichment (6-mer frequency, TF over GST control)"
same,binding signal,ETV1,"1.2 fold enrichment (6-mer frequency, TF over GST control)"
same,binding signal,ERF,"1.12 fold enrichment (6-mer frequency, TF over GST control)"
same,binding signal,ETV3L,"1.29 fold enrichment (6-mer frequency, TF over GST control)"
same,binding signal,ETS2,"1.23 fold enrichment (6-mer frequency, TF over GST control)"
same,binding signal,SPDEF,"1.12 fold enrichment (6-mer frequency, TF over GST control)"
same,binding signal,ETV7,"1.08 fold enrichment (6-mer frequency, TF over GST control)"
same,binding signal,ELF5,"1.17 fold enrichment (6-mer frequency, TF over GST control)"
same,binding signal,ETV3,"1.3 fold enrichment (6-mer frequency, TF over GST control)"
same,binding signal,ETV6,"1.19 fold enrichment (6-mer frequency, TF over GST control)"
